Experimental data from PubChem BioAssay.
Activity calls are given as the source filed them.

What was measured:
[1] = optical density shifts of acrAB sulA E. coli – strain DRC41, OD650, 48 h, E. coli filamentation inducer project, primary screen (AID 1152); conditions: higher = more signal, called active from +8 up or from −8 down;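 also: E. coli MC1000 strain DRC41 lacking acrAB efflux pump and sulA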
[2] = probe aLefty1 binding on compound microarray – biochemical, small-molecule microarray, 635/667 nm fluorescence, primary screen (AID 1153); conditions: higher = more signal;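 also: score merges spot fluorescence with signal-to-noise ratio from the scanned slide images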
[3] = plasmodial surface anion channel blockers, osmotic lysis – cell-based, P. falciparum Indochina, OD700, 1 h, primary screen (AID 1154); conditions: P. falciparum Indochina infected RBC osmotic lysis, higher = more signal, called active from +8 up or from −8 down
[4] = plasmodial surface anion channel blockers, osmotic lysis – cell-based, P. falciparum Indochina, OD700, 2 h, primary screen (AID 1155);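 also: lysis reports solute entry through the parasite surface anion channel PSAC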; conditions: P. falciparum Indochina infected erythrocytes, higher = more signal, called active from +8 up or from −8 down
[5] = changes in parasitized red cell lysis, either direction – P. falciparum Indochina, OD700, 3 h, PSAC antagonist project, primary screen (AID 1156); conditions: P. falciparum-infected erythrocytes, osmotic lysis, higher = more signal, called active from +8 up or from −8 down
[6] = plasmodial surface anion channel blockers, osmotic lysis – cell-based, P. falciparum Indochina, OD700, 18 h, primary screen (AID 1157); conditions: P. falciparum Indochina infected erythrocytes, osmotic lysis OD700, 18 h; higher = more signal, called active from +8 up or from −8 down
[7] = S6 kinase pathway phospho-S6 level changes – cell-based, A549, cytoblot, luminescence, serum-stimulated, primary screen (AID 1158); conditions: 5 h, higher = more signal;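 also: serum-stimulated A549 lung adenocarcinoma cells; signal is phosphorylated S6 detected by cytoblot immunostaining with HRP secondary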
[8] = target: NADPH oxidase 2 (Homo sapiens) (UniProt P04839); experiment: compounds shifting NOX2 Amplex Red fluorescence – cell-based, HEK293-NOX2, PMA-stimulated, NOX inhibitor project, primary screen (AID 1159); conditions: 45 min, higher = more signal, called active from +8 up or from −8 down; also: test concentration not given here
[9] = target: NADPH oxidase 4 (Homo sapiens) (UniProt Q9NPH5); experiment: compounds shifting NOX4 Amplex Red fluorescence – cell-based, HEK293-NOX4, tetracycline-induced, NOX inhibitor project, primary screen (AID 1160); conditions: HEK293-NOX4, Amplex Red H2O2 fluorescence, 45 min; higher = more signal, called active from +8 up or from −8 down
[10] = target: NADPH oxidase 5 (Homo sapiens) (UniProt Q96PH1); experiment: compounds shifting NOX5 Amplex Red fluorescence – cell-based, HEK293-NOX5, NOX inhibitor project, primary screen (AID 1161); conditions: HEK293-NOX5, ionomycin, 45 min, higher = more signal
[11] = compound effects on lung adenocarcinoma cell viability – A549, calcein-AM fluorescence, 48 h, basal, profiling panel (AID 1162); conditions: higher = more signal; also: test concentration not given here
[12] = compound effects on differentiated 3T3-L1 adipocyte viability – cell-based, 3T3-L1 adipocytes, calcein-AM fluorescence, 48 h, basal, profiling panel (AID 1163); conditions: 3T3-L1 adipocytes viability, higher = more signal; also: test concentration not given here
[13] = compound effects on hepatocellular carcinoma cell viability – HepG2, calcein-AM fluorescence, 48 h, basal, profiling panel (AID 1164); conditions: higher = more signal; also: test concentration not given here
[14] = compound effects on multiple myeloma cell viability – MM1S, calcein-AM fluorescence, 48 h, basal, profiling panel (AID 1165); conditions: higher = more signal; also: test concentration not given here
[15] = calcein-AM signal in unstimulated myeloma cells – cell-based, calcein-AM fluorescence, 48 h, PK04 Diversity Set, profiling panel (AID 1166); conditions: RPMI8226 myeloma viability, higher = more signal;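 also: cells grown under basal conditions without added stimulus; test concentration not given here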
[16] = JC-1 mitochondrial signal, unstimulated HepG2 cells – cell-based, JC-1 fluorescence, 24 h, 100 nL compound, profiling panel (AID 1167); conditions: HepG2 mitochondrial potential, higher = more signal; also: test concentration not given here
[17] = JC-1 mitochondrial signal, unstimulated adipocytes – cell-based, JC-1 fluorescence, 3T3-L1 adipocytes, 24 h, 100 nL compound, profiling panel (AID 1168); conditions: JC-1 mitochondrial fluorescence, higher = more signal, called active from +8 up or from −8 down; also: test concentration not given here
[18] = JC-1 mitochondrial signal, unstimulated myeloma cells – cell-based, JC-1 fluorescence, RPMI8226, 24 h, 100 nL compound, profiling panel (AID 1169); conditions: JC-1 mitochondrial potential fluorescence, higher = more signal; also: test concentration not given here
[19] = JC-1 mitochondrial signal, unstimulated MM1S myeloma – cell-based, JC-1 fluorescence, 24 h, 100 nL compound, profiling panel (AID 1170); conditions: MM1S mitochondrial potential, higher = more signal; also: test concentration not given here
[20] = resazurin metabolic signal in A549 cells – cell-based, resazurin fluorescence, 24 h, PK04 Diversity Set, profiling panel (AID 1171); conditions: A549 viability, higher = more signal, called active from +8 up or from −8 down; also: test concentration not given here

Sequence of NADPH oxidase 2 (Homo sapiens) (P04839 whole entry, looked up): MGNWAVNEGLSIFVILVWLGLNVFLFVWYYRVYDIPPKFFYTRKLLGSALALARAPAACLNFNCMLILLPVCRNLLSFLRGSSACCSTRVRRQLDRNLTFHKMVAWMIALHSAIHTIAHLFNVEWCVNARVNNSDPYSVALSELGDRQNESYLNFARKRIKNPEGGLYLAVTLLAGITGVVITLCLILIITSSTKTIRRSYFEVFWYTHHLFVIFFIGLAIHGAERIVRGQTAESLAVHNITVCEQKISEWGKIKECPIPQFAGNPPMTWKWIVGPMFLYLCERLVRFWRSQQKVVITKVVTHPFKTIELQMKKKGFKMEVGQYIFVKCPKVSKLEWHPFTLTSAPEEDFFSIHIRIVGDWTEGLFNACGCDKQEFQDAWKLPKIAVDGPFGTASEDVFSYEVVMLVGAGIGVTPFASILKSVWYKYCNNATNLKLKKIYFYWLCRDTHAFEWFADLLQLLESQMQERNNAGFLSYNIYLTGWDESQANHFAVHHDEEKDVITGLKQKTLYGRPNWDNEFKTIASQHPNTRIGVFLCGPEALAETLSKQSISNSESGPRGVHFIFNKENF
Sequence of NADPH oxidase 4 (Homo sapiens) (Q9NPH5 whole entry, looked up): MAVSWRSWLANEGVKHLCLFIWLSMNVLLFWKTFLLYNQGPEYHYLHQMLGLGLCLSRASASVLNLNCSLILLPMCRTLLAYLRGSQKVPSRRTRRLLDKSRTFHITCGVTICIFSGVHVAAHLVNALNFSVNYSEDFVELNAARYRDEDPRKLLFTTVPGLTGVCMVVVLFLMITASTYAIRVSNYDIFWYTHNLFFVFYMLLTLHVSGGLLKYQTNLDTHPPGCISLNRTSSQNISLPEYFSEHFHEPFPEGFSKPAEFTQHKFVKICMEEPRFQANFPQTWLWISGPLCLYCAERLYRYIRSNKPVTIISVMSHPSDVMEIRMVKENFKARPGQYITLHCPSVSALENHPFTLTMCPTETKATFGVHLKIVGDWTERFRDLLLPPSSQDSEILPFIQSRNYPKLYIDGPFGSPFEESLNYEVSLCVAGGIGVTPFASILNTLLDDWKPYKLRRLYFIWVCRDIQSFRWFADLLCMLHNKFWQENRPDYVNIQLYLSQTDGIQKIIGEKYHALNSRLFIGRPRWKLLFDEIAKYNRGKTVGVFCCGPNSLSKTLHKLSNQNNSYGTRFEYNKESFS
Sequence of NADPH oxidase 5 (Homo sapiens) (Q96PH1 whole entry, looked up): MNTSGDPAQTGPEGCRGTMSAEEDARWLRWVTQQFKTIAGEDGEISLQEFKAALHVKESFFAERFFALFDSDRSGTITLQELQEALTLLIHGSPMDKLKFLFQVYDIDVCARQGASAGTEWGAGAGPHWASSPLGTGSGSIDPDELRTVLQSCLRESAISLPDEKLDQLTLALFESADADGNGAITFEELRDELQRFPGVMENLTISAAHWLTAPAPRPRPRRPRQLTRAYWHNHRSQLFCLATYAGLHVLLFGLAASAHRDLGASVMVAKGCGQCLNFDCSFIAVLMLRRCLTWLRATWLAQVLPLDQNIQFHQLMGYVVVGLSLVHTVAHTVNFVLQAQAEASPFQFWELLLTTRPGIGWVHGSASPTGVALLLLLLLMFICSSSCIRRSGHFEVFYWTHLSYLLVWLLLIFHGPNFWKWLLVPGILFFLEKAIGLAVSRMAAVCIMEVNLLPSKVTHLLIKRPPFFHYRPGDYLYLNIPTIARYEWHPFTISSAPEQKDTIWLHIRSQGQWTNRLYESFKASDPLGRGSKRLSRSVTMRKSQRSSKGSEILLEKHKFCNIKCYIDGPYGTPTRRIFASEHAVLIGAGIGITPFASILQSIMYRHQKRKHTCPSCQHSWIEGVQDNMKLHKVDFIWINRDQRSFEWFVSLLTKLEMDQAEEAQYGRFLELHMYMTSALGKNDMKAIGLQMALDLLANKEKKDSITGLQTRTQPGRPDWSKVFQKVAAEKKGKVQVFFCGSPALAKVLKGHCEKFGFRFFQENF

Row | Structure (SMILES) | z-score [1] | composite z-score [2] | z-score [3] | z-score [4] | z-score [5] | z-score [6] | z-score [7] | z-score [8] | z-score [9] | z-score [10] | z-score [11] | z-score [12] | z-score [13] | z-score [14] | z-score [15] | z-score [16] | z-score [17] | z-score [18] | z-score [19] | z-score [20]
1 | C[N+](C)(C)CCCC[C@@H]1NC(=O)[C@H]2C[C@@H](C(=O)NCCCCCCNC(=O)CS)[C@@H](c3cccc(OCCO)c3)N2C1=O | 0.415 (inactive) | 0.0774 | 3.29 (inactive) | 0.679 (inactive) | 1.8 (inactive) | 0.0805 (inactive) | 0.0934 | 1.18 (inactive) | 0.639 (inactive) | 1.24 | -1.42 | -0.132 | -0.153 | 0.0157 | -0.682 | 0.325 | 0.0973 (inactive) | -0.277 | -0.326 | -0.257 (inactive)
2 | C[C@@]1([C@@H](NC(=O)c2ccc(-c3ccccc3)cc2)c2ccc(Cl)cc2)C[C@H]1C1CCCCC1 | -1.28 (inactive) | 0.284 | 15.8 (active) | 3.36 (inactive) | -0.0758 (inactive) | 1.11 (inactive) | -0.216 | -0.75 (inactive) | 0.205 (inactive) | 0.644 | -1.18 | -0.52 | -0.934 | -3.43 | -4.76 | -2.21 | -1.07 (inactive) | -0.902 | -2.73 | 0.602 (inactive)
3 | COC(=O)c1c(CC[C@@H](CO)NC(=O)NCCn2cc(C3(O)CCCC3)nn2)oc(C(C)=O)c1C(=O)OC | -1.2 (inactive) | -0.403 | 2.06 (inactive) | 0.474 (inactive) | 1.29 (inactive) | 0.533 (inactive) | -0.359 | -0.278 (inactive) | 0.233 (inactive) | -0.666 | -0.298 | 0.154 | 0.122 | 0.454 | 0.206 | -0.0184 | -0.543 (inactive) | 0.586 | -0.152 | -0.957 (inactive)
4 | CC(C)C[C@@H]1NC(=O)[C@@H]2C[C@H](C(=O)O)[C@H](c3cccc(OCCO)c3)N2C1=O | 0.649 (inactive) | -0.0966 | 3.95 (inactive) | 0.373 (inactive) | -0.917 (inactive) | 0.0571 (inactive) | -0.129 | 1.34 (inactive) | 0.663 (inactive) | 2.01 | 0.196 | 0.237 | -0.404 | 0.101 | -0.57 | 0.555 | -0.531 (inactive) | 0.719 | 0.897 | 0.0499 (inactive)
5 | O=C1C2C=CC(C(O)c3cccc4ccccc34)N(Nc3ccccc3F)C2C(=O)N1c1ccccc1 (stereo not given) | -0.875 (inactive) | 0.419 | 3.49 (inactive) | 1.34 (inactive) | -0.481 (inactive) | 1.05 (inactive) | -0.607 | -0.26 (inactive) | -2.65 (inactive) | -1.21 | -1.05 | -1.47 | -0.231 | 0.121 | -0.345 | -1.86 | -0.794 (inactive) | 0.355 | -1.68 | -0.232 (inactive)
6 | CC(C)=CCCC(C)=CC(O)C1C=CC2C(=O)N(C)C(=O)C2N1Nc1ccccc1 (stereo not given) | -1.5 (inactive) | 0.525 | 7.27 (inactive) | 2.86 (inactive) | 0.977 (inactive) | 1.93 (inactive) | -0.595 | -1.51 (inactive) | -3.97 (inactive) | -1.98 | -1.81 | -1.39 | -1.35 | -2.56 | -4.09 | -2.66 | 1.29 (inactive) | -0.934 | -1.34 | 0.597 (inactive)
7 | NC(=O)NCC#Cc1ccc2c(c1)[C@]1(C(=O)N2)[C@H](C(N)=O)[C@H]2C(=O)O[C@H](c3ccccc3)[C@H](c3ccccc3)N2[C@@H]1c1ccc(O)cc1 | 0.0502 (inactive) | 1.73 | 0.271 (inactive) | 0.436 (inactive) | 0.471 (inactive) | 0.124 (inactive) | 0.226 | 0.122 (inactive) | -0.519 (inactive) | -0.479 | -0.851 | -0.842 | -0.848 | 0.201 | 0.375 | -1.73 | -0.344 (inactive) | -0.758 | -0.094 | 0.808 (inactive)
8 | C=CCOC(=O)[C@H]1[C@@H]2C(=O)O[C@@H](c3ccccc3)[C@@H](c3ccccc3)N2[C@@H](c2ccc(OCCOC(=O)[C@H]3C[C@H]4C(=O)N[C@@H](CCCCNC(C)=O)C(=O)N4[C@H]3c3ccc(O)cc3)cc2)[C@]12C(=O)Nc1ccc(I)cc12 | -1.8 (inactive) | 0.204 | -0.858 (inactive) | 0.461 (inactive) | 0.675 (inactive) | -0.214 (inactive) | -0.635 | 1.36 (inactive) | 0.823 (inactive) | 0.935 | -0.143 | -0.0346 | -0.251 | -2.94 | -2.69 | 1.46 | 0.585 (inactive) | -0.538 | -1.44 | 0.974 (inactive)
